This is an account of results in PubChem BioAssay AID368 (University of Pittsburgh Molecular Library Screening Center, 2006).

Each structure is given as a SMILES string. About 85 (0.1%) of roughly 65,000 compounds were called active. No stated cut-off is given here; in the data, active means inhibition above about 50%; inactive means the rest. What follows is part of a selection rich in actives, with near analogues and random picks from the rest.

Sequence of M-phase inducer phosphatase 2 (Homo sapiens) (P30305 whole entry, looked up, the tested form may be a part): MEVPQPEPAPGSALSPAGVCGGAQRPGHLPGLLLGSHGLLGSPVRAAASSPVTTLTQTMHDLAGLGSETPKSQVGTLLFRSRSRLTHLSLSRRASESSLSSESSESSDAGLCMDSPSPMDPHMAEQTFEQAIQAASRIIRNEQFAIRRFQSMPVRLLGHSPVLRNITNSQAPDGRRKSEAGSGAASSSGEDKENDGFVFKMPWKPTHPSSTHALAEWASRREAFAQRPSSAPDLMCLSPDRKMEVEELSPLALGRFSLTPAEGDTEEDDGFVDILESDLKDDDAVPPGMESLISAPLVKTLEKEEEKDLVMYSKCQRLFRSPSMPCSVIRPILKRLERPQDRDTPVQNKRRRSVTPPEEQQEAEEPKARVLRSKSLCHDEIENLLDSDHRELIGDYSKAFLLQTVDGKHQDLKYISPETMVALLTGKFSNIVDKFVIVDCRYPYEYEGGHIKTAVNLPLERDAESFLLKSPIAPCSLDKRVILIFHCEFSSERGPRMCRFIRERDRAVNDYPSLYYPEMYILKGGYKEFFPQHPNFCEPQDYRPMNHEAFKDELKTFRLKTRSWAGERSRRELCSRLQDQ

The assay has as its target M-phase inducer phosphatase 2 (Homo sapiens) (UniProt P30305). The experiment in a line: human Cdc25B tyrosine phosphatase blockers – biochemical, OMFP fluorescence, catalytic domain, primary screen (AID 368). As to conditions: recombinant Cdc25B, OMFP fluorescence Ex485/Em525; active compounds read high;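 compounds tested at 10 µM final in the well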.
`C=CCNc1nnc(SCC(=O)N2CCCCC2)c2ccccc12`: the inhibition was -10.6% (inactive). In the case of `O=S(=O)(c1ccc2ccccc2c1)N1CCN(S(=O)(=O)N2CCOCC2)CC1`, the inhibition was -4.37% (inactive).

`CCn1ncc(C2=NOC(C(=O)N3CCN(c4ccccc4)CC3)C2)c1C` (configuration not stated): the inhibition was -17.4% (inactive). The result for `Fc1cc(F)c2nc(N3CCOCC3)sc2c1` reads 0.504% (inactive); that for `Cc1ccc2c(C(=O)CN3CCCC3)c(C)[nH]c2c1`, -0.2% (inactive).

On to `CCOC(=O)C(CC)Sc1ncnc2c1nnn2-c1ccc(F)cc1` (configuration not stated), for which the inhibition was -12.7% (inactive). As for `COc1ccc(C(=O)NCc2cn3ccccc3n2)cc1`, the inhibition was 8.6% (inactive). The result for `O=S(=O)(NCc1ccccn1)c1ccc(F)cc1` reads -7.59% (inactive); that for `COC(=O)c1c(NC(=O)c2cccs2)sc2c1CCCC2`, -11.6% (inactive). As for `CC(=O)OCc1cc2cc(C)ccc2[nH]c1=O`, the figure is 8.17% (inactive); as for `CCOc1cc(NC(=O)c2ccco2)c(OCC)cc1NC(=O)COc1ccccc1`, 2.37% (inactive); as for `O=C(NC1(C(F)(F)F)N=C2SCCN2C1=O)c1ccco1` (configuration not stated), 0.794% (inactive). Regarding `C=CCn1c(=N)n(CC(O)COc2ccc(OC)cc2)c2ccccc21` (configuration not stated), the inhibition is 0.106% (inactive). Take `CCOc1cc(N2CCOCC2)c(OCC)cc1NC(=O)COc1cccc2cccnc12`: the inhibition was -6.8% (inactive). As to `CCC(=O)Nc1cccc(NC(=O)CSc2nnnn2C2CCCC2)c1`, the inhibition was -2.8% (inactive).

Turning to `COc1ccc(-n2nc3c(c2NC(=O)Cc2cccc(C)c2)CS(=O)C3)cc1` (configuration not stated), the inhibition was -6.02% (inactive). The result for `CCOC(=O)c1[nH]c2c(c1C)C(=O)CC(c1ccc(N(C)C)cc1)C2` (configuration not stated) reads -8.71% (inactive); that for `O=C(Nc1nc2cc3c(cc2s1)OCCO3)c1cccc(S(=O)(=O)N2CCOCC2)c1`, -3.84% (inactive).

As for `O=C(c1ccc(S(=O)(=O)N2CCOCC2)cc1)N1CCN(c2ccccc2)CC1`, the inhibition was 1.6% (inactive). The result for `CCOc1ccccc1N(CC(=O)NC1CCCCC1)C(=O)CCCC(=O)Nc1ccccn1` reads -10.5% (inactive); that for `Cc1cc(NS(=O)(=O)c2ccccc2)no1`, -0.238% (inactive); that for `CC1=C(C)CC2C(=O)N(c3cccc4ccccc34)C(=O)C2C1` (configuration not stated), -7.9% (inactive). For the compound `Cc1nnc(SCC(=O)NCCOc2ccc(Cl)cc2)n1-c1ccccc1`, the inhibition is -10.1% (inactive). As for `CCOC(=O)c1[nH]cnc1C(=O)NC1CCCCC1`, the figure is -0.873% (inactive).

For `CCOC(=O)CNC(=O)CN1C(=O)CCSc2ccccc21`, the inhibition was -0.999% (inactive).

As for `O=S(=O)(/C=C/c1ccccc1)NCCc1ccccn1`, the inhibition was 102% (active). Regarding `COc1cccc(N(CC(=O)Nc2cccc(F)c2)S(C)(=O)=O)c1`, the inhibition was -4.86% (inactive).
